Experimental data published in PubChem BioAssay (NCATS).
Active and inactive are the calls of the source. Calls come from the whole dose curve.

Test: qHTS drug screen for cell cycle checkpoint inhibitors in PARPi-resistant BRCA-mutant ovarian cancer cell lines. (AID 1963452)
Details: PEO1/OlaR viability, CellTiter-Glo luminescence, 96 h; for Z-AUC: stronger effect = lower value
Method in brief: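 PEO1, PEO4 and PEO1/OlaR ovarian cancer cells, 600 per well, exposed 96 h at 37C to a dilution series. Viability read by CellTiter-Glo luminescence, normalized to DMSO and empty wells; activity summarized as Z-AUC.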

[1] = measured here: PEO1 parental Z-AUC
Potency is the fitted concentration of half-maximal effect.

SMILES | Z-AUC | Z-AUC [1] | Z-AUC (measured here: PEO4 Z-AUC) | Potency
COc1ccc(CCN(C)CCCC(C#N)(c2ccc(OC)c(OC)c2)C(C)C)cc1OC (centres undefined) | 0.76 (inactive) | 0.721 | 1.08 | 
C[C@@H]1CC(=O)NN=C1c1ccc(NN=C(C#N)C#N)cc1 | 0.769 (inactive) | 0.69 | 0.452 | 
CC(C)(C)C(=O)Oc1ccc(S(=O)(=O)Nc2ccccc2C(=O)NCC(=O)O)cc1 | 1.22 (inactive) | 0.948 | 1.16 | 
CC1COc2c(N3CCN(C)CC3)c(F)cc3c(=O)c(C(=O)O)cn1c23 (centres undefined) | -0.369 (inactive) | 0.841 | -0.196 | 
CC(C)NCC(O)c1ccc(O)c(O)c1 (centres undefined) | 1.31 (inactive) | 0.911 | 0.816 | 
O=C(Nc1ccc([N+](=O)[O-])cc1Cl)c1cc(Cl)ccc1O | -0.74 (inactive) | -1.01 | -1.03 | 
O=c1c(-c2ccc(O)cc2)coc2cc(O)cc(O)c12 | 0.848 (inactive) | 0.793 | -0.435 | 
N[C@@H](Cc1c[nH]c2ccc(O)cc12)C(=O)O | -0.189 (inactive) | -0.312 | -0.162 | 
CN(C)CCC=C1c2ccccc2C=Cc2ccccc21 | -0.345 (inactive) | 0.579 | 0.349 | 
COc1ccc(C2CNC(=O)C2)cc1OC1CCCC1 (centres undefined) | -0.000894 (inactive) | 0.813 | 0.981 | 
CCOC(=O)C(C)(C)Oc1ccc(Cl)cc1 | 0.714 (inactive) | 0.586 | 0.762 | 
NC(CO)C(=O)NNCc1ccc(O)c(O)c1O (centres undefined) | -0.229 (inactive) | -0.392 | -0.375 | 
Nc1nc2c(ncn2COC(CO)CO)c(=O)[nH]1 | 1.34 (inactive) | 1.36 | 1.37 | 
CN1C2CCC1CC(OC(=O)C(CO)c1ccccc1)C2 (centres undefined) | 0.435 (inactive) | 0.73 | -0.0914 | 
O=C1N(c2ccccc2)c2ccccc2C1(Cc1ccncc1)Cc1ccncc1 | -0.0273 (inactive) | 0.843 | 0.797 | 
COc1nc(C)nc(Cl)c1NC1=NCCN1 | -0.0792 (inactive) | -0.161 | 0.307 | 
COC(=O)Nc1nc2ccc(C(=O)c3cccs3)cc2[nH]1 |  | -1.94 | -1.92 | 69.2 nM (active)
Cc1cnc(C(=O)NCCc2ccc(S(=O)(=O)NC(=O)NC3CCCCC3)cc2)cn1 | 0.935 (inactive) | 0.686 | 0.444 | 
OCCN(CCO)c1nc(N2CCCCC2)c2nc(N(CCO)CCO)nc(N3CCCCC3)c2n1 | 1 (inactive) | 0.552 | 0.489 | 

SMILES | Z-AUC | Z-AUC [1] | Z-AUC (measured here: PEO4 Z-AUC) | Potency
CC(COc1ccccc1)N(CCCl)Cc1ccccc1 (centres undefined) | 1.41 (inactive) | 1.02 | 1.15 | 
CN1CCC(=C2c3ccccc3C=Cc3ccccc32)CC1 | 0.372 (inactive) | 0.535 | 0.739 | 
O=c1[nH]cc(F)c(=O)[nH]1 | 0.953 (inactive) | 0.582 | 0.136 | 
Cn1cnc2c1c(=O)[nH]c(=O)n2C | -0.393 (inactive) | -0.653 | -0.709 | 
O=C1c2c(O)ccc(O)c2C(=O)c2c(NCCNCCO)ccc(NCCNCCO)c21 |  | -2.48 | -2.26 | 195 nM (active)
Cc1ccc(C(=O)Nc2ccc(S(=O)(=O)O)c3cc(S(=O)(=O)O)cc(S(=O)(=O)O)c23)cc1NC(=O)c1cccc(NC(=O)Nc2cccc(C(=O)Nc3cc(C(=O)Nc4ccc(S(=O)(=O)O)c5cc(S(=O)(=O)O)cc(S(=O)(=O)O)c45)ccc3C)c2)c1 | 0.147 (inactive) | 0.903 | 0.677 | 
Nc1nnc(-c2cccc(Cl)c2Cl)c(N)n1 | -0.438 (inactive) | 0.568 | 0.453 | 
CCN1CCCC1CNC(=O)c1cc(S(=O)(=O)CC)c(N)cc1OC (centres undefined) | 1.05 (inactive) | 0.594 | 0.466 | 
Clc1ccc2nsnc2c1NC1=NCCN1 | 1.68 (inactive) | 1.11 | 1.24 | 
Cc1cc(C(C)(C)C)cc(C)c1CC1=NCCN1 | 0.735 (inactive) | 0.684 | 0.966 | 
CS(=O)(=O)CCNCc1ccc(-c2ccc3ncnc(Nc4ccc(OCc5cccc(F)c5)c(Cl)c4)c3c2)o1 | 0.292 (inactive) | 0.248 | 0.473 | 
O=C(c1ccc(OCCN2CCCCC2)cc1)c1c(-c2ccc(O)cc2)sc2cc(O)ccc12 | 0.6 (inactive) | 0.409 | 0.0416 | 
O=C(C1CCCCC1)N1CC(=O)N2CCc3ccccc3C2C1 (centres undefined) | 1.17 (inactive) | 0.752 | 1.07 | 
COc1ccccc1OCC(O)CN1CCN(CC(=O)Nc2c(C)cccc2C)CC1 (centres undefined) | -0.161 (inactive) | 0.571 | 0.54 | 
CCc1cccc2c3c([nH]c12)C(CC)(CC(=O)O)OCC3 (centres undefined) | 0.208 (inactive) | 0.962 | 0.882 | 
CC(C)(Oc1ccc(C2CC2(Cl)Cl)cc1)C(=O)O (centres undefined) | -0.348 (inactive) | -0.606 | -0.292 | 
Cn1c(=O)c2[nH]cnc2n(C)c1=O | 0.347 (inactive) | 0.72 | 0.784 | 
NS(=O)(=O)c1cc2c(cc1Cl)NCNS2(=O)=O | 1.17 (inactive) | 1.34 | 1.57 | 
CC(=O)OCC(CCn1cnc2cnc(N)nc21)COC(C)=O | 1.18 (inactive) | 1.12 | 1.62 | 
